# Test results: PubChem BioAssay AID686979 (National Center for Advancing Translational Sciences (NCATS), 2013)
# Hit rate of the full screen: of about 420,000 compounds, about 50,000 (12%) were called active. Roughly 26% stayed inconclusive and do not appear here. What follows is part of a selection rich in actives, with near analogues and random picks from the rest. Values without a mark were called inactive. Calls come from the whole dose curve; as a rule, active = well fitted inhibition curve with a large enough effect; inconclusive = small, poorly fitted or top-dose-only effect; inactive = flat fitted curve, though single readings scatter.
# Assay: qHTS for Inhibitors of human tyrosyl-DNA phosphodiesterase 1 (TDP1): qHTS in cells in presence of CPT; note: nearly all actives have a fitted effect of over 55% in size
# Conditions: chicken DT40 Tdp1-/-;hTDP1 cells + 20 nM CPT, ATP luminescence, 48 h; series mostly up to 46.2 µM; activity change, negative = growth inhibition: at the top concentration
# Outline: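 Chicken DT40 Tdp1-/- cells complemented with human TDP1, 400 cells/well, exposed to compounds plus 20 nM camptothecin for at least 48 h at 37 C; viability read as ATP content by CellTiter-Glo luminescence.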
# % is set by controls: 0 for no effect and ±100 for the full control effect; potency is the fitted concentration of half-maximal effect.
SMILES,"activity change, negative = growth inhibition",Potency
Nc1cc(N)nc(SCc2ccc(Cl)cc2)n1,7.24%,–
CC(C(=O)O)c1ccc(C2CCCCC2)c2ccccc12 (configuration not stated),15.3%,–
CC(NS(=O)(=O)c1ccccc1)c1n[nH]c(=S)n1-c1ccccc1 (configuration not stated),2.51%,–
O=c1cc(COc2cccc(C(F)(F)F)c2)nc2sc3c(n12)CCCC3,-5.15%,–
CCOC(=O)c1c(C)oc2nc(C)nc(Nc3ccc(CC)cc3)c12,-3.14%,–
COc1ccc(C)cc1NC(=O)CSc1nnc2ccc(-c3ccccn3)nn12,-26.6%,–
O=C(c1cc(C(F)(F)F)cc(C(F)(F)F)c1)N1CCC[C@@]2(CCN(c3ccccn3)C2)C1,–,16.4 µM (active)
COc1cc(CNCc2ccc3c(c2)OCO3)c([N+](=O)[O-])cc1OC,-5.01%,–
FC(F)(F)c1ccc2c3n(nc2c1)CCN=C3c1ccc(Cl)cc1,-26.9%,–
COc1cccc(C(c2c(O)cc(C)n(Cc3ccco3)c2=O)N2CCN(c3ccccc3)CC2)c1 (configuration not stated),-10.4%,–
CCCCN(CCCC)CC(O)Cn1c2ccccc2c(=O)c2ccccc21 (configuration not stated),-27%,–
C=CCOc1ccc(Cl)cc1CNCCCN1CCOCC1,-16.9%,–
CN(CC#CCC(c1ccccc1)c1ccccc1)C(C)(C)C,–,12.6 µM (active)
CCOc1ccc(S(=O)(=O)NCc2ccc3c(c2)OCO3)cc1C,-0.545%,–
CCCNC(=O)c1cc(C2CCCCN2S(=O)(=O)c2ccc(C#N)cc2)on1 (configuration not stated),-6.93%,–
COc1ccc(CCNC(=O)c2nnc(CS(=O)(=O)c3ccccc3)o2)cc1OC,-33.7%,–
COc1ccc(-c2cc(-c3ccccc3)nc3c2COc2ccc(Cl)cc2-3)cc1,-28.4%,–
Cc1cc2cc(CNC(=O)c3cccs3)ccc2[nH]1,-0.633%,–
C/C(=N/NC(=O)c1ccncc1)c1ccc2c(c1)OCO2,1.21%,–
CSc1ccccc1NC(=O)COC(=O)CCCOc1ccc(C)cc1,-3.52%,–
Cc1cc(C(=O)COc2ccccc2[N+](=O)[O-])c(C)n1-c1cccc(S(=O)(=O)N2CCOCC2)c1,–,16.4 µM (active)
COc1ccc(C2/C(=C(/O)c3ccc(OC(C)C)cc3)C(=O)C(=O)N2CCCN2CCOCC2)cc1 (configuration not stated),-2.53%,–
CCCCCNC(=O)C(c1ccc(OC)cc1)n1c(=O)c(-c2ccccc2)nc2ccccc21 (configuration not stated),–,23.1 µM (active)

SMILES,"activity change, negative = growth inhibition",Potency
CC1=NOC(=O)/C1=C\c1ccccc1,-5.28%,–
NS(=O)(=O)c1ccc(NC(=O)/C=C/c2ccccc2Cl)cc1,-4.03%,–
Cc1c(Cl)cccc1NC(=O)C(=O)NCCc1csc2nc(-c3ccccc3F)nn12,–,18.4 µM (active)
Cc1cccc(-c2noc(CCC(=O)NC3CCCC3)n2)c1,0.0036%,–
O=c1[nH]c(CN2CCOCC2)nc2cc(Cl)ccc12,-0.49%,–
CC(CN1CCCCC1)c1ccccc1 (configuration not stated),2.22%,–
Cc1ccc(S(=O)(=O)N2CCc3cc(C(=O)Nc4ccc(Cl)cc4C)ccc32)cc1,-7.99%,–
O=C(COc1ccc(S(=O)(=O)N2CCOCC2)cc1Cl)N1CCOCC1,1.63%,–
O=C(COC(=O)Cc1ccc(Cl)cc1Cl)NCc1ccco1,-8.95%,–
O=C(c1ccc2c(c1)N(Cc1ccc(F)cc1)C(=O)c1ccccc1S2(=O)=O)N1CCN(c2ccccn2)CC1,–,14.6 µM (active)
CSc1sc(C)cc1C1C(C#N)=C(N)N(c2cccnc2)C2=C1C(=O)CCC2 (configuration not stated),–,11.6 µM (active)
S=c1[nH]nc(-c2ccco2)n1/N=C/c1ccccc1,2.71%,–
Cc1ccc(C)c(N2CCN(CCCNC(=O)Nc3ccc(Cl)cc3)CC2)c1,–,7.31 µM (active)
O=c1c(O)c(Br)ccc2c(Br)c(O)c(O)c(O)c12,-8.83% [at 9.04 µM],–
CC(CCc1ccccc1)NC(=O)COC(=O)c1ccc(F)cc1 (configuration not stated),3.85%,–
COc1ccc(C(=O)Nc2cccc(NC(=O)c3ccc(OC)cc3OC)n2)c(OC)c1,–,20.6 µM (active)
NNc1nnc(NN)c2ccccc12,-1.76%,–
COCC1CCN(C(=O)C2CCC(=O)N(Cc3cccc(C(F)(F)F)c3)C2)CC1 (configuration not stated),-9.13%,–
CC(CC(=O)N1CCN(c2ccccc2)CC1)S(=O)(=O)c1ccc2c(c1)NC(=O)CS2 (configuration not stated),–,23.1 µM (active)
Cc1cccc(-n2nc3c(c2NC(=O)c2cc4ccccc4o2)CS(=O)(=O)C3)c1,-3.89%,–
CO/N=C(\C(=O)N[C@@H]1C(=O)N2C(C(=O)O)=CCS[C@H]12)c1csc(N)n1,-3.74%,–
CC(=O)Nc1cccc(-c2ccnc3c2CC(C)(C(=O)NCc2ccccc2)O3)c1 (configuration not stated),–,0.82 µM (active)
O=C(c1ccncc1)N1CCN(S(=O)(=O)c2cccc([N+](=O)[O-])c2)CC1,-1.19%,–

SMILES,"activity change, negative = growth inhibition",Potency
CCOc1ccc(-c2ccc(SCC(=O)N3CCOCC3)nn2)cc1,-7.39%,–
COc1cc(OC)cc(-c2nc3nc(C)c(CCC(=O)Nc4ccccc4)c(C)n3n2)c1,–,14.6 µM (active)
O=C(COC(=O)c1ncc(Cl)c(Cl)c1Cl)NCc1ccccc1,-15.5%,–
CCCCc1cc(=O)oc2c(C)c(OCC(=O)N3CCC(C(N)=O)CC3)ccc12,1.82%,–
CC(C)C[C@H](NC(=O)C1CC(=O)N(c2ccc3c(c2)OCCO3)C1)C(=O)NC1CCCC1 (some centres not stated),-1.7%,–
COc1ccccc1C(=O)Nc1cccc(C(=O)N2CCOCC2)c1,9.81%,–
CCOC(=O)c1c(NC(=O)CCC(=O)NCc2ccco2)sc2c1CCCC2,-15.2%,–
CC(=O)C1C(c2ccc(Cl)cc2)c2c(n[nH]c2C)CC1(C)O (configuration not stated),-7.41%,–
CC1(c2ccc(Cl)cc2Cl)NC(=O)N(CC(=O)Nc2cccnc2Cl)C1=O (configuration not stated),-12%,–
O=C(NCc1ccccc1Cl)C(=O)NCC1CCCN1S(=O)(=O)c1cccs1 (configuration not stated),-14.6%,–
CSC1=NCCN1C(=O)Cc1cccc2ccccc12,-4.3%,–
O=S(=O)(Cc1ccc(Cl)cc1Cl)c1ccc(Cl)cc1,–,0.82 µM (active)
CCn1c(SC(C)C(=O)Nc2ccc(N3CCOCC3)cc2)nnc1-c1ccco1 (configuration not stated),-14.6%,–
Cc1ccc(/C=N/NC(=O)C(NC(=O)c2ccccc2)c2n[nH]c(=O)c3ccccc23)cc1 (configuration not stated),-11.4%,–
CCOc1cc(N2CCOCC2)c(OCC)cc1NC(=O)COc1cccc2cccnc12,–,10.3 µM (active)
Cc1cc(C)cc(NC(=O)CCCc2nc(-c3ccccc3Cl)no2)c1,-7.11%,–
CCCOc1ccc(Cn2c(O)cc(=O)[nH]c2=O)cc1,21.5%,–
Cc1cc(C)nc(Nc2cc([N+](=O)[O-])ccc2C)n1,8.55%,–
Cc1cc(C)nc(SCC(=O)N(C)C)n1,0.938%,–
COC(=O)C1=C(C)Nc2ncnn2C1c1ccco1 (configuration not stated),4.8%,–
O=C(NC1CCC(O)CC1)c1ccccc1OCc1ccc(F)cc1 (configuration not stated),-15%,–
